# From PubChem
# JMJD2A Tudor inh = qHTS Assay for Inhibitors of JMJD2A-Tudor Domain. Lysine-specific demethylase 4A (Homo sapiens), O75164. AlphaScreen JMJD2A-Tudor / H3K4me3 peptide binding. Potency, µM (series often up to 114 µM), without a hit: top-dose activity change, negative = inhibition, usual class: inhibitors. 390,000 tested, 4.4% active. AID 504339, 2011; further: potency means the concentration at half of the fitted maximal effect; on the % scale 0 is the no-effect control and ±100 the full control effect; nearly all actives have a fitted effect of over 50% in size
# G9a inh = qHTS Assay for Inhibitors of Histone Lysine Methyltransferase G9a; G9a H3K9 monomethylation, AlphaScreen, 2 h; Potency, µM (titrated, usually from 102 µM), for inactives: at the highest dose activity, negative = inhibition, hits mostly inhibitors; 350,000 tested, 8.8% active; further: potency means the concentration at half of the fitted maximal effect; on the % scale 0 is the no-effect control and ±100 the full control effect; nearly all actives have a fitted effect of over 75% in size
#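 AlphaScreen detection with an anti-monomethyl H3K9 antibody quantified product after a 2 h room-temperature reaction containing 500 nM biotinylated H3K9 peptide, 20 µM SAM and 20 nM enzyme, which had been preincubated 15 min with compound.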
# BAZ2B block = qHTS Assay for Inhibitors of BAZ2B | Bromodomain adjacent to zinc finger domain protein 2B (Homo sapiens), Q9UIF8 | AlphaScreen BAZ2B-H3K14Ac peptide displacement | Potency, µM (doses to about 114 µM), inactives show top-dose activity change, negative = inhibition, most hits filed as inhibitors | 360,000 tested, 4.4% active; further: potency means the concentration at half of the fitted maximal effect; on the % scale 0 is the no-effect control and ±100 the full control effect; nearly all actives have a fitted effect of over 60% in size
# Target sequence (Q9UIF8 whole entry, looked up, the tested form may be a part): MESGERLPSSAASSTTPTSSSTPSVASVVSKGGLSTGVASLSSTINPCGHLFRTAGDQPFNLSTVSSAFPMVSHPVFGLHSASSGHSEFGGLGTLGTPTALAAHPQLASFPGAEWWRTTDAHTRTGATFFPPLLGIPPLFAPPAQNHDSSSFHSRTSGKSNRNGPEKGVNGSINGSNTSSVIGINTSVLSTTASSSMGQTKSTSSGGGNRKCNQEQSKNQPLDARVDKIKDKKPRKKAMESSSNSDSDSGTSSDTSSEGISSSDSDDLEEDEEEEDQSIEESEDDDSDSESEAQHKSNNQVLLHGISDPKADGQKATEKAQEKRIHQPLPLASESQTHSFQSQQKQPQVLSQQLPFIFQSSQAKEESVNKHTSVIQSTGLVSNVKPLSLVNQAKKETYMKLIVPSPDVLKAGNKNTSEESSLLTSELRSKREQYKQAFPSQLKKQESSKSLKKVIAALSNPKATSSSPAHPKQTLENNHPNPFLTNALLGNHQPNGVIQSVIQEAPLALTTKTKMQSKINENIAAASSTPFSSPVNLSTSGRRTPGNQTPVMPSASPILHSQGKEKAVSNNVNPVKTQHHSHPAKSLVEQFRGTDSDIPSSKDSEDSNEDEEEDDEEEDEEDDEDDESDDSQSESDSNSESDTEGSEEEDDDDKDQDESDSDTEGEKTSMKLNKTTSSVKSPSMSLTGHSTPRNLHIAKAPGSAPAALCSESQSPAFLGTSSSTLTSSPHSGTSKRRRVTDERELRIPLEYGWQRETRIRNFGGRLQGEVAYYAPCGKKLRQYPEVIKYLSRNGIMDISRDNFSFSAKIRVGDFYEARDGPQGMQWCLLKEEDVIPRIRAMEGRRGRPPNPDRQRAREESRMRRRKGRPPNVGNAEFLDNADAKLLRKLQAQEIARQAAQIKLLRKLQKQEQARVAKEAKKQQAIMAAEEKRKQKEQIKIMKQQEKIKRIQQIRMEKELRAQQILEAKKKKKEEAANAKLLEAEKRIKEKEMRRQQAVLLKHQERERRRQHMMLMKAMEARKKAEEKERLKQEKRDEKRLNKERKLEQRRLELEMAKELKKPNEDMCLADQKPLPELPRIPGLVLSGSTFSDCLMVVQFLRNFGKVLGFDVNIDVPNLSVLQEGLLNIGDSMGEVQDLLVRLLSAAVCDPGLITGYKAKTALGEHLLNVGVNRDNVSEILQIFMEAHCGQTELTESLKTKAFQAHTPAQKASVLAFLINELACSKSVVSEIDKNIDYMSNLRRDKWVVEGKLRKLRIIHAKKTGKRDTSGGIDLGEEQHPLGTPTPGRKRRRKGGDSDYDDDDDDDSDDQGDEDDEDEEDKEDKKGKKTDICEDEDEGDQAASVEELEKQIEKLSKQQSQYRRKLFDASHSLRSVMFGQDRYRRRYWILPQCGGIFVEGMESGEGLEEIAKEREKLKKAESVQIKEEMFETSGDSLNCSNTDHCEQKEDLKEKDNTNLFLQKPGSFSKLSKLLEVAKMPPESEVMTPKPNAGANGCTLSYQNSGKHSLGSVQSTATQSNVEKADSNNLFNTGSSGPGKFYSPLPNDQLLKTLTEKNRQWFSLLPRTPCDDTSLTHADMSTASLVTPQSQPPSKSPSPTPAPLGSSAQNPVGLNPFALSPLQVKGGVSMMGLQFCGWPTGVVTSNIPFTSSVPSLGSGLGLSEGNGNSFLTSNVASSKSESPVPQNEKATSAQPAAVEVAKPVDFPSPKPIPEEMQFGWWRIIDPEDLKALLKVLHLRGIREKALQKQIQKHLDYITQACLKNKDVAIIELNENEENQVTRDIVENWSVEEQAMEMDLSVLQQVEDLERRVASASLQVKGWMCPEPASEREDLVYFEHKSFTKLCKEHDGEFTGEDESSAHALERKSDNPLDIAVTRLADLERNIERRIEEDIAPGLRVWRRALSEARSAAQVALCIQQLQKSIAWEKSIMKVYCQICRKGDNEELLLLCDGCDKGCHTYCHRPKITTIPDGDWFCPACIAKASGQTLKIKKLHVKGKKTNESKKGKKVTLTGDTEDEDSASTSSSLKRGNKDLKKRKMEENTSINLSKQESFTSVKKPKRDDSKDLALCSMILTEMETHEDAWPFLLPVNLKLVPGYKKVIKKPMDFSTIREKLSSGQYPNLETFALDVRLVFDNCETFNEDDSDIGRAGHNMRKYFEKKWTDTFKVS
#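 Complex of BAZ2B and biotin-H3K14Ac (50 nM apiece) forms over 30 min at RT, then faces library compounds up to 110 uM for another 30 min; AlphaScreen beads added, 20 min dark incubation, luminescence read.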
# HP1b chromo inh = HTS for Inhibitors of HP1-beta Chromodomain Interactions with Methylated Histone Tails | Chromobox protein homolog 1 (Homo sapiens), P83916 | AlphaScreen HP1-beta / biotin-H3K9me3 peptide binding | Potency, µM (top dose mostly 114 µM), for inactives: at the highest dose activity change, negative = inhibition, actives largely listed as inhibitors | 390,000 tested, 0.56% active | AID 540317, 2011; further: potency means the concentration at half of the fitted maximal effect; nearly all actives have a fitted effect of over 70% in size
#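 HP1-beta protein (50 nM final) preincubated 30 min at room temperature with biotinylated H3(1-18)K9me3 peptide (50 nM) in PBS pH 7.4, 0.01% Tween-20, then compound added for 30 min. AlphaScreen streptavidin donor/nickel chelate acceptor beads (10 ug/mL final), 30 min dark, luminescence read.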
# Six1-Eya2 inh = qHTS Assay for Inhibitors of the Six1/Eya2 Interaction; AlphaScreen GST-Six1/His-Eya2 binding, biochemical; stronger effect = lower value; 360,000 tested, 0.56% active; Homeobox protein SIX1 (Homo sapiens) + Protein phosphatase EYA2 (Homo sapiens), …; activity change, % (no concentration beside the values); in the data active means activity change below about -65%; inconclusive means mostly about -30% to -63%; further: on the % scale 0 is the no-effect control and ±100 the full control effect
#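 GST-Six1 + His-Eya2 (5X stock: 250/500 nM); Tris pH 8.0, 300 mM NaCl, 0.05% BSA, 0.02% Tween 20; GSH donor/Ni acceptor beads; 1 h 37 °C dark; AlphaScreen readout.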
# CtBP-E1A inh = qHTS Assay for Inhibitors of the CtBP/E1A Interaction | CtBP / adenovirus E1A interaction (AlphaScreen) | AlphaScreen GST-E1A/His-CtBP binding, 1536-well; stronger effect = lower value | activity change, % (no concentration beside the values) | 340,000 tested, 0.49% active; in the data active means activity change below about -65%; inconclusive means mostly about -30% to -63%; further: on the % scale 0 is the no-effect control and ±100 the full control effect
#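 Steps: dispense buffer (Tris pH 8.0, NaCl 300 mM, TCEP 1 mM, BSA, Tween 20); add 5X protein mix (GST-E1A, His-CtBP, 125 nM each); pin 23 nL compound; 2 h at 37 °C, dark; add 5X beads (50 ug/mL); 1 h; read.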
# * = called active by the depositor; ? = inconclusive; · = no result shown; ! = not active in a repeat; [ ] = remark or other dose. Most compounds without a hit are left out; they make up all but 10% or so of the library. Unless noted, the call rests on the fitted dose curve; in most records, active means well fitted inhibition curve with a large enough effect; inconclusive means small, poorly fitted or top-dose-only effect; inactive means no such curve, though single readings can be large or run the other way.
SMILES,JMJD2A Tudor inh,G9a inh,BAZ2B block,HP1b chromo inh,Six1-Eya2 inh,CtBP-E1A inh
COC(=O)N1CCC2(CC1)CN(c1cccc(-c3ccccc3)c1)C2,·,2.3%[12.7 µM],·,·,·,·
CC(C)CN(C(=O)C1CC1)c1c(N)n(Cc2ccccc2)c(=O)[nH]c1=O,-20.7%,-25.4%,2.5%,-3.2%,8.7,-3.4
COc1ccc(NC(=O)Cn2c(=O)n(Cc3nc(-c4ccccc4)no3)c(=O)c3cc4c(cc32)OCO4)cc1Cl,-20.3%,-0.4%[59 µM],-23.0%,32.0%,·,·
CCOc1ccc(S(=O)(=O)N2CCOCC2)cc1NC(=O)CN1C(=O)NC(C)(C2CC2)C1=O (centres undefined),·,·,·,·,0.7,1.1
O=[N+]([O-])c1cc([N+](=O)[O-])c(Oc2c(F)cc(F)cc2F)cc1NN1CCCCC1,?,50.1µM*,?,?,-17.2,-19.1
CC(=O)Nc1ccc(S(=O)(=O)N2CCC(c3nnc(-c4ccc(C)cc4)o3)CC2)cc1,-12.7%,28.2µM*,-0.1%,36.7%,-0.7,-7.6
COc1ccc(N/C=C(\C#N)c2ccc(OCCCF)cc2)cc1,?,-11.7%[12.7 µM],?,-11.9%,-26.4,-9.4
O=[N+]([O-])c1cccc(-c2csc(N/N=C/c3cccc(O)c3)n2)c1,56.2µM*,35.5µM*,?,44.7µM*,-28.5,?
Cc1ccc(NC(=O)C[n+]2cc(-c3ccc(C)cc3)n3c2CCC3)cc1,8.91µM*,-48.8%,3.8%,16.7%,7.7,0.4
Cc1ccc(CNc2ccc(N3CCOCC3)cc2)cc1,44.7µM*,28.2µM*,31.6µM*,?,?,-12.6
COc1cc2c(cc1OC)C(c1ccc(N(C)C)cc1)CC(=O)N2 (centres undefined),?,?,?,-15.8%,-19.5,-7.7
C=CCN1C(=O)/C(=c2\sc3nc(=O)c(Cc4ccccc4)nn3c2=O)c2ccccc21,56.2µM*,·,?,?,-14.7,-7.1
CC(C)OCCCn1c(=O)c2ccccc2n2c(-c3ccc(F)cc3)nnc12,?,28.2µM*,?,-1.0%,·,·
COCC(C)n1c(C)cc(C(=O)CSc2nnc(N)s2)c1C (centres undefined),-25.0%,6.31µM*,-35.4%,15.8%,0.2,-3.4
Cc1ccc(-n2[nH]c(C)c(/C=N/c3cccc(C)n3)c2=O)cc1,-19.1%[11.4 µM],50.1µM*,-24.4%,29.8%,2.8,1.2
COc1cccc(C(CNc2ccc(S(=O)(=O)N3CCN(C)CC3)cc2[N+](=O)[O-])N(C)C)c1 (centres undefined),?,50.1µM*,?,-21.7%,-5.8,1.6
COc1ccc(C(=O)Nc2ccccc2C(=O)OCc2cc(=O)n3nc(C4CC4)sc3n2)cc1,0.7%,20.0%[59 µM],-7.0%,11.7%,·,·
CN(c1ccccc1)S(=O)(=O)c1ccc(NC(=O)c2cc(=O)c3ccccc3o2)cc1,0.3%,1.1%[59 µM],-15.4%,40.8%,·,·
Cn1cc(-c2nc3cncnc3n(Cc3ccccc3Cl)c2=O)c2ccccc21,·,48.5%[0.501 µM],·,·,·,·
NNc1nc2sc3c(c2c(=O)n1-c1ccccc1)CCCC3,-27.5%,50.1µM*,-5.9%,6.1%,-5.8,0.0
Cn1nnnc1SCC1=C(C(=O)O)N2C(=O)C(NC(=O)Cn3nc(C(F)F)cc3C3CC3)C2SC1 (centres undefined),-17.7%,?,70.8µM*,25.2%,-9.5,3.3
CN(C)C(=O)CN1C(=O)c2cccc3cccc1c23,1.3%,·,24.7%,34.8%,-3.2,·
Cc1ccc(C2N=C(Nc3nc4ccccc4o3)NC3=C2C(=O)CC(C)(C)C3)cc1 (centres undefined),-4.6%[57.1 µM],·,·,15.4%[57 µM],·,·
NC1CCN(c2nc3c(cc2F)c(=O)c(C(=O)O)cn3-c2ccc(F)cc2F)C1 (centres undefined),50.1µM*,-16.8%[12.7 µM],·,77.7%,-4.2,-0.5
Cc1cc(C(=O)COC(=O)C2=NNC(=O)CC2)c(C)n1-c1ccc(OC(F)F)cc1,?,50.1µM*,-6.9%,-14.0%,-6.6,-1.2
SMILES,JMJD2A Tudor inh,G9a inh,BAZ2B block,HP1b chromo inh,Six1-Eya2 inh,CtBP-E1A inh
COc1ccc(C)cc1S(=O)(=O)NCC(c1ccc(N(C)C)cc1)N1CCc2ccccc21 (centres undefined),14.1µM*,10µM*,10µM*,?,·,·
COc1ccc2c(c1)Sc1ccccc1N2CCN(C)C,?,?,25.1µM*,31.6µM*,?,?
Cc1cc(C)cc(OCCN2CCOCC2)c1,28.2µM*,11.2µM*,-31.0%,?,2.0,2.1
CC1=NN(c2ccccc2)C(=O)/C1=C\c1cc(C)n(-c2cccnc2)c1C,-11.9%,-44.7%,?,10.5%,-3.9,3.7
Cc1ccc(-c2csc3ncn(CC#N)c(=O)c23)cc1,-26.1%,·,9.1%,35.3%,-4.3,-3.4
COc1ccc(-c2cc(C(=O)OC(C)C(=O)Nc3c(C)n(C)n(-c4ccccc4)c3=O)c3ccccc3n2)cc1 (centres undefined),-8.4%,22.3%[59 µM],-2.1%,-5.2%,-4.2,6.5
Cc1nc(SCCC(C)C)c([N+](=O)[O-])[nH]1,-19.2%,28.2µM*,-0.1%,41.1%,22.3,0.0
COCC(=O)OCC(=O)Nc1ccc(Cl)cc1[N+](=O)[O-],-19.9%,2.6%,-4.2%,21.8%,8.9,2.9
COc1ccc(S(=O)(=O)NCC(c2cccnc2)N2CCN(c3ccccc3)CC2)cc1C (centres undefined),?,50.1µM*,?,-12.9%,-6.1,-3.4
CN1CCN(/N=C/c2ccc(Br)cc2)CC1,-32.9%,?,11.7%,21.4%,-11.7,-8.5
C=CCN(c1ccccc1OC)S(=O)(=O)c1ccc(Cl)c(C(=O)Nc2ccc(N3CCOCC3)cc2)c1,-30.8%,25.1µM*,?,3.5%,-15.1,-3.0
CN(N)C(=S)Nc1ccc(Cl)cc1,0.7%,15.8µM*,-30.6%,36.5%,1.4,0.0
O=C(CSc1nnc(-c2ccccc2)c(-c2ccccc2)n1)Nc1ncc(Cl)cc1Cl,-12.7%,14.1µM*,?,8.9%,11.1,0.7
Cc1cc(SCNC(=O)c2ccccc2)ncn1,28.2µM*,?,-38.7%,?,5.6,15.5
